LYPLA2 counter – LYPLA2 inhibitors, primary screen, counter-screen for PME1 inhibitor project, biochemical, fluorescence polarization, FP-Rh probe ABPP | Acyl-protein thioesterase 2 (Homo sapiens), O95372 | recombinant LYPLA2 | inhibition, % at 5.9 µM | 0.38% of 320,000 active | AID 2177, 2009;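 active = inhibition above the screen-wide mean plus 3 SD, limit set per campaign, cut at about 26% in these data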;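 also: 0% = LYPLA2 with DMSO and 100% = wells lacking LYPLA2 enzyme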
Target sequence (O95372 whole entry, looked up): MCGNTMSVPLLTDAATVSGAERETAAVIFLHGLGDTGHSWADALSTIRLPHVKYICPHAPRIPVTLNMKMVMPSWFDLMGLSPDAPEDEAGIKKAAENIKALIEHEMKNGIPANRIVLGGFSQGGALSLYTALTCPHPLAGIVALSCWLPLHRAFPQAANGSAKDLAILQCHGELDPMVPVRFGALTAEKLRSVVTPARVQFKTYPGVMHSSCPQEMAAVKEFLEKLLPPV
GSTO1 inh – inhibitors of recombinant GSTO1, primary screen, counter-screen for RBBP9 inhibitor project, biochemical, fluorescence polarization; 1.1% of 300,000 active; AID 1974, 2009; inhibition, % at 5.96 µM; Glutathione S-transferase omega-1 (Homo sapiens), P78417; activity-based probe fluorescence polarization;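 active = inhibition above the campaign mean inhibition plus 3 SD, cut at about 35% in these data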;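 also: 0% = GSTO1-1 with DMSO and 100% = wells lacking GSTO1-1 enzyme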
Fam108B inh – mouse Fam108B serine hydrolase inhibitors, primary screen, counter-screen for RBBP9 inhibitor project, biochemical, fluorescence polarization; recombinant Fam108B, FP-Rh probe fluorescence polarization; inhibition, % at 9.51 µM; 0.33% of 300,000 active; AID 1947, 2009;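 active = inhibition above the screen mean inhibition plus 3 SD, computed separately per campaign, cut at about 18% in these data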;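 also: inhibitors lower polarization as less probe binds the enzyme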
PAD4 FP inh – human PAD4 inhibitors, primary screen, biochemical, fluorescence polarization, 1536-well format; Protein-arginine deiminase type-4 (Homo sapiens), Q9UM07; recombinant PAD4, RCA probe fluorescence polarization; inhibition, % at 6.36 µM; 0.41% of 330,000 active; AID 485272, 2010;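 active = percent inhibition above a cutoff equal to the mean of all tested compounds plus 3 SD, cut at about 15% in these data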;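 also: 0% = PAD4 with RCA probe and DMSO and 100% = probe without PAD4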
PME-1 primary – PME-1 inhibitors via competitive probe labeling, primary screen, biochemical, fluorescence polarization, FP-Rh probe, HTS | Protein phosphatase methylesterase 1 (Homo sapiens), Q9Y570 | recombinant PME-1 | inhibition, % at 5.9 µM | 0.53% of 320,000 active;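 active = inhibition above the campaign mean of all compounds plus 3 SD, cut at about 26% in these data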;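 also: competitive labeling of PME-1 active site by serine hydrolase directed probe; 0% = PME-1 with DMSO and 100% = wells lacking PME-1 enzyme; inhibitors block probe labeling so polarization falls and inhibition rises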
Target sequence (Q9Y570 whole entry, looked up): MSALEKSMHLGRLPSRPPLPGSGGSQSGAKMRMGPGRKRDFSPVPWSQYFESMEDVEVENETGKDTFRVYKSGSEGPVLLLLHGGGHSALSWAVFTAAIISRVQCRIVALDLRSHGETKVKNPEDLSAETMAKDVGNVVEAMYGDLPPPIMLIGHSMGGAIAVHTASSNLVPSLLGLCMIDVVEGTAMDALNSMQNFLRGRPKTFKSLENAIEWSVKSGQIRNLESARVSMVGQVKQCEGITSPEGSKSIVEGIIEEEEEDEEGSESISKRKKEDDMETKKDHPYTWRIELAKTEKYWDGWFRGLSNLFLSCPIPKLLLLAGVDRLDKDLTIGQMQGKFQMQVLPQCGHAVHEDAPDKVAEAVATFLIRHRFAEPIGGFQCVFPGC
LYPLA1 counter – LYPLA1 inhibitors, primary screen, counter-screen for PME1 inhibitor project, biochemical, fluorescence polarization, FP-Rh probe ABPP | recombinant LYPLA1 | inhibition, % at 5.9 µM | 0.16% of 320,000 active;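 active = inhibition above the mean of all tested compounds plus 3 SD, set per campaign, cut at about 14% in these data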;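 also: inhibitors block serine hydrolase probe labeling of LYPLA1 so polarization falls; 0% = enzyme with DMSO and 100% = wells lacking LYPLA1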
LYPLA2 confirm – LYPLA2 inhibitors, retest, confirmation, counter-screen for PME1 inhibitor project, biochemical, fluorescence polarization, FP-Rh probe ABPP. AID 2232, 2010. shares compounds with LYPLA2 counter. 72% of 1,100 active. inhibition, % at 5.9 µM. recombinant LYPLA2;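 active = mean inhibition across replicates above the hit cutoff set in the primary screen, cut at about 26% in these data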;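 also: blocked labeling of the enzyme by serine hydrolase FP-Rh probe lowers polarization; 0% = enzyme with DMSO and 100% = wells lacking LYPLA2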
LYPLA2 gel ABPP – LYPLA2 inhibitors in proteome, late-stage follow-up, gel-based competitive ABPP, fluorescence, assay provider. shares compounds with LYPLA2 counter. rhLYPLA2 in mouse brain proteome, gel ABPP FP-Rh. inhibition, % at 20 µM. 30% of 150 active. AID 652029, 2013;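 active = inhibition of LYPLA2 enzyme probe labeling above about 50%, limit read from the data; inactive = inhibition below that limit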;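 also: loss of FP-Rh probe labeling of the LYPLA2 gel band measured as band density; 0% = DMSO only control band and 100% = blank gel background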
An asterisk follows results filed as active; . = no result shown. In the library only some 1.8% were active in any assay of this set; here they are far more common.

SMILES	LYPLA2 counter	GSTO1 inh	Fam108B inh	PAD4 FP inh	PME-1 primary	LYPLA1 counter	LYPLA2 confirm	others
CCc1cc(=O)oc2c3c(cc(OCC(=O)NCCCOC)c12)OC(C)(C)CC3	1	4	3	-2	-1	-1	.
CC(c1ccccc1)C1C(C#N)=C(N)OC2=C1C(=O)CC(C)(C)C2 (configuration not stated)	3	-7	-2	-4	3	-1	.
O=C(Nc1ccc2nsnc2c1)N1CCCCC1	6	25	4	-2	0	0	.
COc1ccc(S(=O)(=O)NCc2ccc3c(c2)cc(C)n3C)cc1	0	0	4	4	5	3	.
CSCCC(NC(=O)c1ccc(Cl)c([N+](=O)[O-])c1)C(=O)N1CCN(C/C=C/c2ccccc2)CC1 (configuration not stated)	34*	15	-4	-2	3	1	38*
O=C(CC12CC3CC(CC(C3)C1)C2)NCC(c1ccc(F)cc1)N1CCOCC1 (configuration not stated)	-5	-11	-2	7	-6	-4	.
COc1cccc2[nH]c3c(N4CCN(Cc5ccc6c(c5)OCO6)CC4)ncnc3c12	-1	1	4	-4	20	-4	.
Cc1ccc(NC(=O)CSc2nnc(C)c(=O)n2N)cc1Cl	4	20	1	2	0	2	.
COc1ccc(S(=O)(=O)N2CCCOC2CNC(=O)C(=O)NCc2ccccc2F)cc1C (configuration not stated)	-4	-2	5	1	5	-2	.
COc1ccc(NC(=O)C2CCCC2)cn1	11	6	9	5	-3	-2	.
Nc1nc(N)nc(-c2cc(O)ccc2O)n1	6	.	.	-4	4	-1	.
O=C(Nc1ccc2oc(-c3ccncc3)nc2c1)c1ccc2c(c1)OCCO2	28*	7	-10	-5	-9	9	24
Cc1c([N+](=O)[O-])cc(C(=O)Nc2ccc(Cc3ccncc3)cc2)cc1[N+](=O)[O-]	29*	-3	-1	-2	7	2	28*
Cc1cc(N2C(=O)C=CC2=O)c([N+](=O)[O-])cc1C	-4	-2	0	4	-2	1	.
O=C(c1ccc(Cn2c(=O)[nH]c3ccccc3c2=O)cc1)N1CCN(c2ccccc2)CC1	35*	1	-2	-4	-4	8	28*
CC1CCCC(C)N1C(=O)COC(=O)CCC1CCCC1 (configuration not stated)	36*	13	0	1	7	0	1
COCCNC(=S)N=Nc1c(O)[nH]c2ccc([N+](=O)[O-])cc12	-2	10	-3	1	-3	0	.
COc1ccccc1NC(=O)c1cc(S(=O)(=O)NCc2ccccc2)ccc1F	-6	13	2	2	-1	-4	.
CCCCCCC1CCC(C(=O)Nn2c(C)nc3ccccc3c2=O)CC1 (configuration not stated)	46*	2	-4	4	0	1	37*
CC(C#N)Sc1nc2ccccc2c(=O)n1-c1ccccc1 (configuration not stated)	2	-3	5	0	1	-2	.
O=C(OCC(=O)N1CCc2ccccc21)c1ccccc1[N+](=O)[O-]	49*	.	.	-5	4	-3	56*
O=C1NC(=Nc2cccc(O)c2)S/C1=C\c1cccc([N+](=O)[O-])c1	5	8	5	1	5	3	.
Cc1nn(-c2ccc(F)cc2)c2sc(C(=O)OC3CCOC3=O)cc12 (configuration not stated)	35*	4	1	2	-5	2	28*
O=C(Nc1ccc(S(=O)(=O)NCc2ccco2)cc1)c1ccc(F)cc1	-2	-5	0	-1	5	-4	.
O=[N+]([O-])c1cnc(Nc2ccc(Cl)cn2)c([N+](=O)[O-])c1	29*	10	3	-2	4	2	32*
SMILES	LYPLA2 counter	GSTO1 inh	Fam108B inh	PAD4 FP inh	PME-1 primary	LYPLA1 counter	LYPLA2 confirm	others
COc1ccc(Oc2ccc(N/C=C3/CCCC3=O)cc2)cc1	41*	2	4	-3	4	3	36*
O=C(COc1ccc(S(=O)(=O)NCc2ccccc2)cc1Cl)NCc1ccncc1	41*	5	1	-2	9	-2	46*
CC(C(=O)Nc1nccs1)c1ccc([N+](=O)[O-])cc1 (configuration not stated)	11	7	3	4	3	1	.
COc1ccc(N2CS(=O)(=O)/C(=C/N(C)C)C2=O)cc1	0	4	-7	7	-4	-1	.
O=C(COc1ccc([N+](=O)[O-])cc1)N/N=C/c1cc([N+](=O)[O-])ccc1N1CCOCC1	35*	7	5	-1	6	2	30*
Cc1ccc(-n2c(C)cc(C(=O)COc3cccnc3[N+](=O)[O-])c2C)cc1	31*	21	5	-6	-2	0	21
COc1ccccc1NC(=O)NCCN1CCN(c2cccc(Cl)c2)CC1	43*	1	-4	-7	5	6	32*
CSc1ccc(S(=O)(=O)N2CCC(C(=O)NCC3CCCO3)CC2)cc1 (configuration not stated)	-1	3	1	1	3	1	.
Cc1ccccc1NC(=O)Cc1nc(COC(=O)c2cccc(O)c2)cs1	-10	.	.	1	-5	-6	.
CC(=O)N1c2ccc(S(=O)(=O)NCC3CCC(C(=O)NCc4ccc(C)cc4)CC3)cc2CC1C (configuration not stated)	28*	3	7	-7	1	-2	28*
CN(C(=O)c1ccc(NC(=O)Cc2ccc(NC(=O)C3CCCN(C(=O)C4CCCCC4)C3)cc2)cc1)C1CC1 (configuration not stated)	57*	.	.	-1	3	8	51*	LYPLA2 gel ABPP=13
O=C(c1ccc(Br)s1)N1CCN(C/C=C/c2ccccc2)CC1	36*	7	1	-3	2	10	34*
Cc1cccc(N2CC(C(=O)Nc3nccs3)CC2=O)c1C (configuration not stated)	-2	3	1	2	-3	1	.
CN(C)S(=O)(=O)c1ccc(C(=O)OCC(=O)c2ccc(OC(F)F)cc2OC(F)F)cc1	2	5	2	-4	3	-2	.
